Screens as filed in PubChem BioAssay.
TDP1 cell CPT – DT40-hTDP1 cell growth loss with CPT | chicken DT40 Tdp1-/-;hTDP1 cells + 20 nM CPT, ATP luminescence, 48 h | Potency, µM (titrated, usually from 46.2 µM), for the others: at the highest dose activity change, negative = growth inhibition, usual class: inhibitors | hit rate 12% among 420,000; further: potency means the concentration at half of the fitted maximal effect; nearly all actives have a fitted effect of over 55% in size
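Chicken DT40 Tdp1-/- cells complemented with human TDP1, 400 cells/well, exposed to compounds plus 20 nM camptothecin for at least 48 h at 37 C; viability read as ATP content by CellTiter-Glo luminescence.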
TDP1 cell noCPT – qHTS for Inhibitors of human tyrosyl-DNA phosphodiesterase 1 (TDP1): qHTS in cells in absence of CPT; DT40 Tdp1-/- hTDP1 cells, no CPT, ATP luminescence, 48 h; Potency, µM (doses to about 46.2 µM), inactives show at the top dose activity change, negative = growth inhibition, hits mostly inhibitors; hit rate 15% among 420,000; AID 686978, 2013; further: potency means the concentration at half of the fitted maximal effect; nearly all actives have a fitted effect of over 55% in size
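Chicken DT40 Tdp1-/- cells complemented with human TDP1, screened without camptothecin (DMSO vehicle only), 400 cells/well. Compounds pin-transferred, cells incubated at 37 °C for at least 48 hr. Growth read as ATP-dependent luminescence (CellTiter-Glo, 30 min at RT).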
IL1B secr inh – blocks inflammasome-driven IL-1 beta release; activity change, % at 57.5 µM; THP-1 LPS/ATP IL-1B secretion, AlphaLISA, 16 h; active compounds read low; hit rate 4.7% among 360,000; in the data active means activity change below about -50%; inconclusive means mostly about -30% to -49%
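Secreted IL-1B measured by AlphaLISA bead assay after 16 h compound exposure of THP-1 cells; compounds (final up to 57.5 uM) added 1 h before LPS (250 ng/mL) and ATP (1.25 mM) stimulation; lower signal means less secretion.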
HT1080NT lethal – kills 2HG-producing HT-1080-NT fibrosarcoma cells; HT-1080-NT fibrosarcoma viability, CellTiter-Glo ATP luminescence, 48 h; hit rate 1.6% among 360,000; AID 686970; Potency, µM (titrated, usually from 46.1 µM), without a hit: top-dose activity, negative = less viability, actives largely listed as cytotoxic;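 further: NT is the 2HG producing partner of a matched IDH1 knockdown line; potency means the concentration at half of the fitted maximal effect; 0% = DMSO-treated cells and -100% = media-only wells without cells; nearly all actives have a fitted effect of over 55% in size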
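HT-1080-NT; 750 cells/well; 5% FBS RPMI; 48 h compound, 37 degrees C; CellTiter-Glo luminescence; curve fitting and curve-class assignment.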
HT1080 IDH1KD tx – HT-1080 IDH1 knockdown cell toxicity (counter line); hit rate 2% among 360,000; AID 686971; HT-1080 IDH1 knockdown viability, ATP luminescence, 48 h; Potency, µM (titrated, usually from 46.1 µM), without a hit: at the highest dose activity, negative = toxicity, usual class: cytotoxic;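 further: potency means the concentration at half of the fitted maximal effect; 0% = DMSO wells and -100% = cell-free medium wells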
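Knockdown cells (IDH1KD HT-1080) received compounds 2 h after plating at 750 cells/well and were kept 48 h at 37 °C in 5% FBS RPMI. A CellTiter-Glo luminescence read gave % activity for curve fitting.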
* marks the source's active call; other numbers are inactive results; ? = inconclusive; . = no result shown; [ ] = another dose, or the depositor's remark. A selection: hits, their analogues and other compounds. The true share with any hit is near 19%. Unless noted, the call rests on the fitted dose curve; in most records, active means well fitted curve in the direction sought with a large enough effect; inconclusive means small, poorly fitted or top-dose-only effect, or another doubt; inactive means no such curve, though single readings can be large; an effect the other way counts as inactive or inconclusive. Unless noted, on the % scale 0 is the no-effect control and ±100 the full control effect.

SMILES | TDP1 cell CPT | TDP1 cell noCPT | IL1B secr inh | HT1080NT lethal | HT1080 IDH1KD tx
COc1ccc(NP(=O)(Oc2ccc(Cl)cc2)Oc2ccc(Cl)cc2)cc1OC | 18.4µM* | 25.9µM* | ? | ? | ?
O=C(Nc1ccc2nc(-c3cccs3)c(-c3cccs3)nc2c1)N1CCCCC1 | 8.91µM* | 11.2µM* | . | . | .
Cc1cc(C)[n+](Cc2ccccc2)cc1C(N)=O | 16.4% | 5.6% | 17.1 | ? | 0.5%
CC(C)NCC(O)c1ccc(C2CCCC2)cc1 (stereo not drawn) | 16.4µM* | 16.4µM* | ? | ? | -22.1%
CC1=C2CC3C(CC=C4C[C@@H](O)CC[C@@]43C)[C@@H]2CC[C@]12O[C@@H]1C[C@H](C)CN[C@H]1[C@H]2C (stereo partly drawn) | 11.7% | -4.1% | . | . | .
CN1C(=O)CN=C(c2ccccc2)c2cc([N+](=O)[O-])ccc21 | ? | 16.8µM* | . | . | .
CCOC(=O)N1CCN(c2ccc(Cl)c(Cl)c2)CC1 | ? | 12.6µM* | -11.1 | -3.8% | -7.9%
COC(=O)C1=C(c2cccc(OC)c2OC)C[C@@H]2CC[C@H]1N2C(=O)NC1CCCCC1 | -22.7% | ? | 7.8 | 4.3% | 12.0%
Cc1cc(OC(=O)c2cccs2)c2c3c(c(=O)oc2c1)CCCC3 | 18.4µM* | 5.17µM* | ? | 12.2% | 9.0%
CCS(=O)(=O)Nc1cccc(C(=C2CCCCC2)c2cnc[nH]2)c1 | ? | 20.6µM* | 29.0 | 0.2% | -2.0%
Cc1c(CCC(=O)N2CCCCC2)c(=O)oc2cc3occ(C(C)(C)C)c3cc12 | 11.6µM* | 11.6µM* | . | . | .
Cc1cc(OCC(=O)N2CCC(C(N)=O)CC2)c2c3c(c(=O)oc2c1)CCCC3 | 23.1µM* | -26.8% | 3.8 | 1.2% | 2.0%
CC(=O)N1CCN(CC(=O)Nc2ccc(C#N)c(Cl)c2)CC1 | -28.4% | 3.4% | 2.3 | 14.9% | 2.3%
CN1CCN(c2cc(N3CCCCCC3)c(F)cc2[N+](=O)[O-])CC1 | ? | 29.1µM* | -56.5* | -7.0% | 0.4%
C[C@@H]1O[C@@H](O[C@@H]2C=C3CC[C@@H]4[C@@H](CC[C@]5(C)[C@H](c6ccc(=O)oc6)CC[C@@]45O)[C@@]3(C)CC2)[C@H](O)[C@H](O)[C@H]1O | 0.282µM* | ? | . | . | .
CCN1C(=O)/C(=C/c2ccc3c(c2)CCN3CCCCl)C(=O)NC1=S | ? | 23.1µM* | -18.7 | 13.7% | 5.2%
Cc1nc(-c2cccc(NC(=O)c3ccc(Cl)c(S(=O)(=O)N4CCCC4)c3)c2)cs1 | ? | 8.2µM* | -15.4 | -7.9% | -19.9%
CC(C)NC(=O)N1CC[C@@]2(CCCNC2)C1 | -0.1% | -0.1% | . | . | .
O=C(O)CN1C(=O)CN=C(c2ccccn2)c2cc(Cl)ccc21 | -2.2% | -7.4% | 39.5 | -7.6% | -0.7%
O=S(=O)(c1ccc(Nc2ccc(-c3ccc4c(c3)OCCO4)nn2)cc1)N1CCCC1 | ? | ? | 0.0 | 15.8µM* | ?
COC(=O)C1=C(c2cc3ccccc3s2)C[C@@H]2CC[C@H]1N2C(=O)N1CCC(O)CC1 | 14.6µM* | 23.1µM* | 9.9 | 19.6% | -0.2%
CCOC(=O)[C@]12Cc3cc(Cl)ccc3[C@H]1N(C)C(=O)c1cc(OC)ccc12 | 23.1µM* | 16.4µM* | . | ? | ?
O=C(NCCc1ccccc1)[C@@H]1CC=C[C@@H]2CCN(Cc3ccc(Cl)c(Cl)c3)C(=O)[C@@H]21 | 3.98µM* | 10.3µM* | 0.0 | -21.9% | -28.9%
Cn1c(O)c(N=Nc2ccc(S(=O)(=O)N3CCOCC3)cc2)c(=O)n(C)c1=O | 1.0% | -6.3% | -19.8 | -3.3% | -3.6%
COC(=O)c1cccc(NC(=O)N2C[C@H]3C[C@@H](C2)c2cccc(=O)n2C3)c1 | -11.6% | 7.1% | 18.9 | 8.7% | 12.0%
SMILES | TDP1 cell CPT | TDP1 cell noCPT | IL1B secr inh | HT1080NT lethal | HT1080 IDH1KD tx
C=Cc1ccc(Cn2c(C)c(CNCCc3cc(OC)ccc3OC)c(C(=O)O)c2C)cc1 | ? | 13µM* | . | . | .
COc1cccc(C(=O)N2CCC3(CC2)OCCO3)c1 | 0.0% | -5.3% | -0.9 | 1.5% | -8.6%
CCC(=NCCO)c1c(O)n(-c2ccc(Cl)cc2)c(=O)[nH]c1=O | -9.7% | 0.0% | -0.3 | 12.0% | 1.3%
O=C(CSc1nnc2c3c4c(sc3ncn12)CCCC4)NCc1ccco1 | ? | ? | 21.7 | -3.2% | -1.9%
COc1cc(OC)c(OC)cc1CNCCc1ccc2c(c1)OCO2 | ? | ? | -9.7 | -19.4% | -17.2%
OC(c1ccccc1)(c1ccccc1)C1CCCN1 (stereo not drawn) | -16.1% | -8.5% | -5.5 | -3.0% | -3.2%
COc1ccccc1OC(=O)Oc1ccccc1OC | -8.5% | ? | -1.3 | 5.6% | 12.5%
CCOC(=O)[C@]12Cc3cc(OC)ccc3[C@H]1N(C)C(=O)c1cc(OC)ccc12 | ? | 16.4µM* | . | ? | ?
COc1ccc(-[n+]2c(-c3ccccc3)cc(-c3ccc(C)cc3)cc2-c2ccccc2)cc1 | 2.59µM* | 1.16µM* | -93.7* | 4.61µM* | 2.59µM*
Cc1ccc(C(=O)C2CN3CCC2CC3)cc1 (stereo not drawn) | -25.1% | -20.2% | 10.4 | 37.1% | 1.0%
Cc1cccc(-n2c(=S)[nH]c3ccccc3c2=O)n1 | 6.4% | -4.8% | -4.9 | 16.9% | 11.7%
CCC(=O)N1N=C(c2c(O)n(C)c(=O)n(C)c2=O)CC1c1ccccc1 (stereo not drawn) | 3.66µM* | 4.11µM* | 250.0 | ? | 6.51µM*
CCOc1ccc(NC(=O)Cn2cc(C(=O)c3ccccc3)c3ccccc32)cc1 | -29.4% | ? | . | . | .
Cc1ccc(-[n+]2c(Cc3nn(-c4ccccc4)c(C)[n+]3-c3ccc(C)cc3)nn(-c3ccccc3)c2C)cc1 | -10.0% | 5.4% | -4.9 | 1.8% | 0.1%
C=C(C)[C@H]1Cc2c(ccc3c2O[C@@H]2COc4cc(OC)c(OC)cc4[C@@H]2C3=O)O1 | 0.237µM* | 0.237µM* | . | . | .
COc1cc(C(=O)OC2C[C@H]3CC[C@@H](C2)N3C)ccc1O (stereo partly drawn) | 33.4% | 1.7% | 17.7 | 2.2% | 1.5%
C=C1C2C[C@@]3([C@@H]1O)[C@@H](C[C@@H]2O)[C@@]12C4[C@@H]3C[C@@H]1[C@@](C)(CC[C@@H]2O)CN4CC | 9.8% | 1.8% | 21.8 | 14.0% | 0.6%
CCOP(=O)(OCC)C(O)c1cccnc1 (stereo not drawn) | 10.3% | -8.2% | 3.6 | 14.3% | 10.1%
CCc1ccc(CN2CCN(Cc3cc(Br)ccc3O)CC2)cc1 | -8.0% | ? | -18.0 | -8.6% | ?
O=[N+]([O-])c1ccc(Cl)c([N+](=O)[O-])c1 | 3.66µM* | 4.61µM* | -110.1* | 5.17µM* | 18.4µM*
COc1ccc(-n2c(-c3ccco3)nc3ccccc3c2=O)cc1 | ? | 23.1µM* | 0.0 | -9.9% | -4.8%
CCN(C=C1CC2C3CC=C4CC(O)CCC4(C)C3CCC2(C)C1=O)CC (stereo not drawn) | -2.0% | ? | -17.9 | -24.5% | ?
